Results reported in the supplement of paper PMC11732987, “Enantioselective OTUD7B fragment discovery through chemoproteomics screening and high-throughput optimisation” (Communications Chemistry, 2025).

What was measured:
Assay in all cases: log2 ratio of Biotin-Ahx-Ub-VS probe labelling (fragment/DMSO); higher = less target engagement (more negative = stronger competition), active = hit call of the paper (q ≤ 0.05, log2 ratio ≤ -1)
Details in all cases: compound concentration: 200 uM; treatment time: 3 h
OTUD6B = target: T1, OTUD6B (UniProt Q8N6M0)
T1 sequence (whole entry): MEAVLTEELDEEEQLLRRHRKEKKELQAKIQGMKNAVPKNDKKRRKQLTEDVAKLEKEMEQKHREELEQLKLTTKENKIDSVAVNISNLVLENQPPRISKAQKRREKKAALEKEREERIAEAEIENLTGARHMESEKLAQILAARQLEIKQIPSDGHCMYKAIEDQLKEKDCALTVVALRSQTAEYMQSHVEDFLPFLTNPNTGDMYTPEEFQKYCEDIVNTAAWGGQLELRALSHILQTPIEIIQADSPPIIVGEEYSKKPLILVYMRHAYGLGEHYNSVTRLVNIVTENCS
Outline: (§1)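 Global-median-normalised Spectronaut label-free quantities were compared by unpaired t-test, and values are average log2 ratios of fragment over vehicle. Only proteins with ≥2 unique peptides were used. HEK293T lysate (495 µg per sample) was treated in triplicate with fragment at 200 µM or vehicle for 3 h and then with Biotin-Ahx-Ub-VS at 0.5 µM final for 1 h. Labelled DUBs were then NeutrAvidin-enriched, digested with LysC and trypsin, and run by diaPASEF LC-MS/MS.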

OTUD7B = target: T2, OTUD7B (UniProt Q6GQQ9)
T2 sequence (whole entry): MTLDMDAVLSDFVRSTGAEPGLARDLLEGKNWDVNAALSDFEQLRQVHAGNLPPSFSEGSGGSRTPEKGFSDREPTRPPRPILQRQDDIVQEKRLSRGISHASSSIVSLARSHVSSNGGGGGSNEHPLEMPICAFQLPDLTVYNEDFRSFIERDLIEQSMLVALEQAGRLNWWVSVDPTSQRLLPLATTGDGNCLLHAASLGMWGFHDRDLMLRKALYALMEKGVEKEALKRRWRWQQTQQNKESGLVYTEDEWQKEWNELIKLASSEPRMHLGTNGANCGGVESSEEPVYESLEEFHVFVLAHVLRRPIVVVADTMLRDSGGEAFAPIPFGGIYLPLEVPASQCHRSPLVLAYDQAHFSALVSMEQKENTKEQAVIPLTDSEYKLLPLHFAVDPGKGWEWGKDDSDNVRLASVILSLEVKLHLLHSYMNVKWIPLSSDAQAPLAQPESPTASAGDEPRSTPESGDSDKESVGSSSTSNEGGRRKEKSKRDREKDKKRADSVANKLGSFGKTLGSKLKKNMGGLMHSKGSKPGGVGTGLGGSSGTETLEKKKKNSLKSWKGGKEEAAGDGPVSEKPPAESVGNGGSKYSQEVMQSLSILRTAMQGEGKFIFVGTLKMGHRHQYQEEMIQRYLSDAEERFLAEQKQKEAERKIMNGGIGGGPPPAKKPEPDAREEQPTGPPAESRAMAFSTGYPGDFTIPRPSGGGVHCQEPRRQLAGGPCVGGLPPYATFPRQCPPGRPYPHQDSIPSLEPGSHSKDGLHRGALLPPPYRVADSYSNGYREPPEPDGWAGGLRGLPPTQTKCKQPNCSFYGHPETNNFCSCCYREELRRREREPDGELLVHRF
Outline: as §1

PRPF8 = PRPF8 (UniProt Q6P2Q9)
Outline: as §1

PSMD7 = target: T3, PSMD7 (UniProt P51665)
T3 sequence (whole entry): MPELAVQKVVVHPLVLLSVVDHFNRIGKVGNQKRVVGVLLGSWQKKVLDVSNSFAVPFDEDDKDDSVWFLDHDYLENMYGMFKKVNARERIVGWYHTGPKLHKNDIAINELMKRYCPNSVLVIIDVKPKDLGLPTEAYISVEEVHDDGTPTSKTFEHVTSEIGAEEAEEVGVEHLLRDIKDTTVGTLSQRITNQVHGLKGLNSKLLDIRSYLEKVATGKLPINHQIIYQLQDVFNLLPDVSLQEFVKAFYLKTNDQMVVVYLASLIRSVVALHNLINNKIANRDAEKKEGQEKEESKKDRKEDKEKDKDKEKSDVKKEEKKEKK
Outline: as §1

UCHL1 = UCHL1 (UniProt P09936)
Outline: as §1

UCHL3 = target: T4, UCHL3 (UniProt P15374)
T4 sequence (whole entry): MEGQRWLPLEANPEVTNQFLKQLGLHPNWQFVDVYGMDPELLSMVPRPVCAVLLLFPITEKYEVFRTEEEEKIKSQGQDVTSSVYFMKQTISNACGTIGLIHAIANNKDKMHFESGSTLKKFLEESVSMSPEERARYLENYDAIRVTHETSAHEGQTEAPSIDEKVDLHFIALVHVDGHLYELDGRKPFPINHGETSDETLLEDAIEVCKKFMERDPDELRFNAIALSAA
Outline: as §1

UCHL5 = target: T5, UCHL5 (UniProt Q9Y5K5)
T5 sequence (whole entry): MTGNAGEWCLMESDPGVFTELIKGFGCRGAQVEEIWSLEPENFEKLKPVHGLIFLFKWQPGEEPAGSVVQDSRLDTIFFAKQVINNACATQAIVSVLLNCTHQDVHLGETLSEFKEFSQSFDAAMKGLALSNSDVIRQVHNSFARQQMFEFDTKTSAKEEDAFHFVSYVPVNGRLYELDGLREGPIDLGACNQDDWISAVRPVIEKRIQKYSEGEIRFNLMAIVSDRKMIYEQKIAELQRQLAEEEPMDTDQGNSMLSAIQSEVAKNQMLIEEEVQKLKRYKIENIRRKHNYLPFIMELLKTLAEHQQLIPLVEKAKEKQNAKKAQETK
Outline: as §1

USP10 = USP10 (UniProt Q14694)
Outline: as §1

USP15 = target: T6, USP15 (UniProt Q9Y4E8)
T6 sequence (whole entry): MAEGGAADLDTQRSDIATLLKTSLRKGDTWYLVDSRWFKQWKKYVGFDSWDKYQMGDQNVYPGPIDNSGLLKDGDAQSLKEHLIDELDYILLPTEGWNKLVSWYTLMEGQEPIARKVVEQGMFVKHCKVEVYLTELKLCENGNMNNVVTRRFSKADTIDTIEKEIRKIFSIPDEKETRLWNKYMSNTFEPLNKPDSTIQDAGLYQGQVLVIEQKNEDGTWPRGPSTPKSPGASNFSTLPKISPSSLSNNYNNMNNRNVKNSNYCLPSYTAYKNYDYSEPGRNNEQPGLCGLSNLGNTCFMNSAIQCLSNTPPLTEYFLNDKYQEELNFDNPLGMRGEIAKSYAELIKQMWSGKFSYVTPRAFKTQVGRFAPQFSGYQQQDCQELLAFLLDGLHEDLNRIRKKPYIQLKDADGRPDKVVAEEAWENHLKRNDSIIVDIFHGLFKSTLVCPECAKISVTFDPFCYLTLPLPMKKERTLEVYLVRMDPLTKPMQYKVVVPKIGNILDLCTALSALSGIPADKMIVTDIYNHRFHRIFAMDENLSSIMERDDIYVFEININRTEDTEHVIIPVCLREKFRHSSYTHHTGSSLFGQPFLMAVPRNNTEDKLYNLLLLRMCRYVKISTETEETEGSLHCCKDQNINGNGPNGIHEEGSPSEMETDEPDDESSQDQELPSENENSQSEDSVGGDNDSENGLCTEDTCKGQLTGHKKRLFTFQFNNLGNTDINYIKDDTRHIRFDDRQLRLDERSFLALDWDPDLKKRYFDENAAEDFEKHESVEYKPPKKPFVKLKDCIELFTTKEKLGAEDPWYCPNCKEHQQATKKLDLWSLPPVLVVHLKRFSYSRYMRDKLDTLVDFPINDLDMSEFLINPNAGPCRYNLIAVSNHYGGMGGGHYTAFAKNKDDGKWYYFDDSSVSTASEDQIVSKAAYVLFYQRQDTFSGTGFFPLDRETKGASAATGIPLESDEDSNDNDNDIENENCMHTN
Outline: as §1

Measured: log2 ratio of Biotin-Ahx-Ub-VS probe labelling

Chain of USP10 (Q14694 whole entry): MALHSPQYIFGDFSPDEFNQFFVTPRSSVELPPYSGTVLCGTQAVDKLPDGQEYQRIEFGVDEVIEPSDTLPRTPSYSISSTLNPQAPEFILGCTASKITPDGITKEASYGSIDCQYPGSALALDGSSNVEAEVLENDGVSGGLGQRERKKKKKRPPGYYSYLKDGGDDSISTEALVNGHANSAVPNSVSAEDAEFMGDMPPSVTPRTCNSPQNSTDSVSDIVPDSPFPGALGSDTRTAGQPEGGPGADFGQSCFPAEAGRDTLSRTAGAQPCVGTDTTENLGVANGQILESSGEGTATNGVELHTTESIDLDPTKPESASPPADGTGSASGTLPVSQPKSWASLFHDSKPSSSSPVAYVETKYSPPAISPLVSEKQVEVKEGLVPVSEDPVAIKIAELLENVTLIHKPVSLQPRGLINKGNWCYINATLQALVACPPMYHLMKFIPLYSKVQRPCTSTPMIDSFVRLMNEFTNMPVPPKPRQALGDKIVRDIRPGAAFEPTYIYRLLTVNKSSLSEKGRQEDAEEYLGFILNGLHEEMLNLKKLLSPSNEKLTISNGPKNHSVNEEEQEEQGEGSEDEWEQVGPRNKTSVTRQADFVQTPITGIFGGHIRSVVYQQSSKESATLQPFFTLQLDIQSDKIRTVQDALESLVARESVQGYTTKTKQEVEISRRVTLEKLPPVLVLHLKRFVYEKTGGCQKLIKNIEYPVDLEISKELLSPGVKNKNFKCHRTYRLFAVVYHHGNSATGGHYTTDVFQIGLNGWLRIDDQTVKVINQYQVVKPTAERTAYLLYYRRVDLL
Chain of UCHL1 (P09936 whole entry, looked up): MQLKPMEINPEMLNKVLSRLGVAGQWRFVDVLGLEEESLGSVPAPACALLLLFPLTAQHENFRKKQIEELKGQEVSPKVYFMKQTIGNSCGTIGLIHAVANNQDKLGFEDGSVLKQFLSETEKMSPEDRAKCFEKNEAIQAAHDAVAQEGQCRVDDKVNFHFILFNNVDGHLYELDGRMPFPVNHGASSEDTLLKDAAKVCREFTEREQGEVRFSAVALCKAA

Cl.O=C(CCl)N1CCC(Cc2nccs2)C1 (centres undefined)
active: UCHL1 -1.01
inactive: OTUD6B -0.205 | OTUD7B -0.436 | PRPF8 -0.0505 | PSMD7 -0.315 | UCHL3 -0.0765 | UCHL5 -0.293 | USP10 0.0972 | USP15 -0.249
